Rows were chosen to be rich in hits. Some 0.82% of all compounds tested hit in one or more screens of this group.
TcdB GH inh = TcdB glycohydrolase inhibitors, primary screen, biochemical, single point, plate reader; TcdB glycohydrolase enzymatic assay; inhibition, % at 9.99 µM; hit rate 0.24% among 350,000; AID 652162, 2013; in the data active = inhibition above about 10%
DUSP3 inh = VHR1 phosphatase inhibitors, primary screen, biochemical, absorbance, uHTS; Dual specificity protein phosphatase 3 (Homo sapiens), P51452; recombinant VHR phosphatase, pNPP absorbance; inhibition, % at 13.3 µM; hit rate 0.52% among 290,000; in the data active = inhibition above about 50%
PrPC surface inh = inhibitors of human cell surface prion protein PrPC, primary screen, cell-based, TR-FRET | inhibition, % at 13.8 µM | Major prion protein (Homo sapiens), P04156 | AID 720596, 2013 | hit rate 0.43% among 370,000 | TR-FRET read-out; in the data active = inhibition above about 24%; also: 0% = median of the test wells and 100% = reference compound wells
The depositor's hits bear a star.

For O=C1CSc2ccc(C(=O)Nc3cccc(S(=O)(=O)Nc4ccc(Br)cc4)c3)cc2N1 the results were TcdB GH inh 0, DUSP3 inh 17 and PrPC surface inh 36*.
Screening Cc1noc(C)c1NC(=O)N(C)C[C@@H]1Oc2ccc(N(C)C)cc2CC(=O)N([C@@H](C)CO)C[C@@H]1C returned TcdB GH inh -5.
Screening CC(C)CCNC(=O)C(NS(=O)(=O)c1ccc2c(c1)c(=O)n(C)c(=O)n2C)c1ccccc1 (configuration not stated) returned TcdB GH inh 1, DUSP3 inh 15 and PrPC surface inh -2.
Cn1cc(C[C@@H](N)C(=O)O)c2ccccc21 was read as TcdB GH inh 0.
CCCCCCCCCn1cc(C(C)=O)c(=O)[nH]c1=O was read as DUSP3 inh 50* and PrPC surface inh -1.
Screening C[C@H]1CN([C@@H](C)CO)C(=O)c2cc(NS(=O)(=O)c3cn(C)cn3)ccc2O[C@H]1CN(C)S(=O)(=O)c1ccc(Cl)cc1 returned TcdB GH inh 0.
`C[C@H]1CN([C@@H](C)CO)C(=O)Cc2cc(NC(=O)Nc3ccc(F)cc3)ccc2O[C@H]1CN(C)C(=O)Nc1ccccc1` gave TcdB GH inh 0.
Screening Cc1nn(Cc2ccccc2)c(C)c1NC(=O)c1cc(-c2ccco2)on1 returned DUSP3 inh 53* and PrPC surface inh 9.
Screening C[C@@H]1CN([C@@H](C)CO)C(=O)c2cc(NC(=O)Cc3ccccc3)ccc2O[C@@H]1CN(C)S(=O)(=O)c1cn(C)cn1 returned TcdB GH inh 0.
For CC1C(c2ccc3c(c2)OCO3)c2cc3c(cc2OC1N1CCOCC1)OCO3 (configuration not stated) the results were TcdB GH inh 11* and PrPC surface inh 7.
`COc1cccc(C(=O)N2C[C@@H]3[C@H](c4ccccc42)[C@@H](CO)N3Cc2ccccc2Cl)c1` gave TcdB GH inh -2.
`COc1ccc(S(=O)(=O)Nc2ccc3c(c2)CC(=O)N([C@H](C)CO)C[C@H](C)[C@@H](CN(C)CC2CCCCC2)O3)cc1` gave TcdB GH inh 0.
For O=C(C1CCOCC1)N1CC(=O)N2[C@@H](CO)[C@@H](c3ccc(C#CC4CCCCC4)cc3)[C@@H]2C1 the results were TcdB GH inh 0.
`COC(=O)N(C)C[C@@H]1OCc2ccccc2-c2ccccc2C(=O)N([C@H](C)CO)C[C@H]1C` gave TcdB GH inh -1.
Screening O=C(C[C@@H]1C=C[C@H](NC(=O)c2ccncc2)[C@@H](CO)O1)NCc1ccncn1 returned TcdB GH inh 0.
`O=C1c2c(O)cccc2C(C2OC(CO)[C@@H](O)[C@H](O)[C@H]2O)c2cc(CO)cc(O)c21` (some centres not stated) gave TcdB GH inh -2 and PrPC surface inh -12.
For O=C(CSc1ncnc2ccccc12)c1ccco1 the results were DUSP3 inh 6.
`CCN1C(=O)C2(C(C(=O)c3ccc(C)o3)=C(O)C(=O)N2CCCN2CCOCC2)c2ccccc21` (configuration not stated) gave DUSP3 inh 18 and PrPC surface inh -7.
`O=C(C1=C[C@H](C2CC2)C[C@H](OCCCCO)O1)N1CCCC1` gave TcdB GH inh 0.
For O=C(CN1CCC(n2nnc3cc(F)ccc32)CC1)NCCc1ccccc1 the results were DUSP3 inh 53* and PrPC surface inh 0.
Screening CN1c2ccc(C#Cc3cccnc3)cc2[C@H]2[C@H](CCN2S(=O)(=O)c2cccc(F)c2)[C@@H]1CO returned TcdB GH inh -1.
`COc1cccc(-c2ccc3c(c2)[C@H]2[C@H](CCN2C(=O)NC2CCCCC2)[C@H](CO)N3C)c1` gave TcdB GH inh 0.
Screening COc1ccc(NC(=O)Nc2ccc3c(c2)CC(=O)N([C@H](C)CO)C[C@@H](C)[C@H](CN(C)S(=O)(=O)c2c(C)noc2C)O3)cc1 returned TcdB GH inh 0.
Screening CC(C)CNC(=O)c1c(F)c(F)c(F)c(F)c1F returned TcdB GH inh 10*, DUSP3 inh -11 and PrPC surface inh 4.
CN1c2ccc(C3=CCCCC3)cc2[C@@H]2[C@@H](CCN2C(=O)Nc2ccccc2F)[C@@H]1CO was read as TcdB GH inh -1.
Screening COc1ccccc1N1CCN(C2CCCN(Cc3ccccc3OCCO)C2)CC1 (configuration not stated) returned TcdB GH inh 0, DUSP3 inh 59* and PrPC surface inh -7.
For Cc1cc2n(n1)C(c1ccc3c(c1)OCO3)Nc1c(C)cccc1-2 (configuration not stated) the results were DUSP3 inh 11 and PrPC surface inh 2.
`Cc1cc([N+](=O)[O-])c2[nH]c(C(=O)N/N=C/c3ccccc3C(=O)O)c(-c3ccccc3)c2c1` gave DUSP3 inh 90* and PrPC surface inh 0.
For COc1ccc2c3c(n(C)c2c1)[C@@H](CO)N(C(=O)c1ccc(F)cc1)CC31CCN(CC2CCOCC2)CC1 the results were TcdB GH inh 0.
`CCOC(=O)c1c(/N=C/N(C)C)sc(C)c1C` gave TcdB GH inh 0, DUSP3 inh 17 and PrPC surface inh 6.
`CCOC(=O)N1CCN(C(=O)C(=O)c2cn(CC(=O)N3CCCCCC3)c3ccccc23)CC1` gave TcdB GH inh 2, DUSP3 inh 10 and PrPC surface inh 9.
For CNC[C@@H]1Oc2ccc(NC(=O)Nc3ccccc3)cc2C(=O)N([C@H](C)CO)C[C@H]1C the results were TcdB GH inh 1.
For COc1cc(NC(=O)CCN2CCN(CCO)CC2)cc(OC)c1 the results were TcdB GH inh -1, DUSP3 inh 9 and PrPC surface inh -4.
C[C@@H]1CCCCO[C@H](CN(C)S(=O)(=O)c2ccccc2)[C@@H](C)CN([C@@H](C)CO)C(=O)c2cc(NC(=O)NC3CCCCC3)ccc2O1 was read as TcdB GH inh -2.
CC(C(=O)N1CCCc2c1c(=O)oc1ccc(O)cc21)N1CCc2ccccc2C1 (configuration not stated) was read as DUSP3 inh 56*.
CCOC(=O)c1cccc(NC(=O)CSc2nc(N)cc(N)n2)c1 was read as DUSP3 inh 56* and PrPC surface inh 10.
Screening CCOC(=O)CSc1nc2c(sc(=S)n2-c2ccccc2)c(=O)n1-c1ccc(OC)cc1OC returned TcdB GH inh 1, DUSP3 inh 53* and PrPC surface inh 0.
For C[C@@H]1CN([C@H](C)CO)S(=O)(=O)c2ccc(C#Cc3cccnc3)cc2O[C@@H]1CN(C)C the results were TcdB GH inh 0.
Screening CCOCCCNC(=S)Nc1cc(OCC)c(NC(=O)c2ccco2)cc1OCC returned DUSP3 inh 22 and PrPC surface inh 7.
`CSc1ccccc1NC(=O)C1C2CCC(C2)C1C(=O)O` (configuration not stated) gave TcdB GH inh 1, DUSP3 inh 52* and PrPC surface inh -3.
`COCCCNC(=S)N(CCCO)Cc1cc2cc3c(cc2[nH]c1=O)OCO3` gave TcdB GH inh 1, DUSP3 inh 43 and PrPC surface inh -1.
For O=C(Oc1ccc2ccc(O)cc2c1)C1CCCCC1 the results were TcdB GH inh 1, DUSP3 inh 22 and PrPC surface inh 1.
Screening COc1ccc(NC(=O)N(C)C[C@@H]2Oc3ccc(NC(=O)Nc4ccc(F)cc4)cc3CC(=O)N([C@@H](C)CO)C[C@H]2C)cc1 returned TcdB GH inh 0.

Screens: PubChem, several laboratories
